Reference: PubChem BioAssay AID618 (Sanford-Burnham Center for Chemical Genomics, 2007)
Among all 87,000 compounds or so, about 540 (0.62%) were called active. The rule behind the calls is not given here. This excerpt belongs to a sample that is enriched for actives. Measured potencies and affinities stand elsewhere.

Assay: MT1-MMP gene expression reporter suppression – cell-based, luciferase reporter, luminescence (AID 618);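 note: actives suppress MT1-MMP promoter-driven transcription so potencies describe inhibitors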
Conditions: MT1-MMP promoter luciferase reporter cells

outcome, active:
COc1ccc(S(=O)(=O)Cc2ccc(C(=O)N3CCN(c4cccc(C)c4)C(C)C3)o2)cc1 (stereo not given), Cc1cccc(-c2noc(-c3ccc(F)cc3)n2)c1, Cc1nc(-c2ccc(NC(=O)c3cccs3)cc2)cs1, CCCCCCc1ccc(-c2ncc(N)cn2)cc1, c1ccc2nc(-c3nc4ccccc4o3)ccc2c1, CC(C)(C)C(=O)/C(=C\c1ccc([N+](=O)[O-])cc1)n1cncn1, O=C(OCn1ncc(Br)c(Br)c1=O)c1c(F)cccc1F, CCOC(=O)CS(=O)(=O)c1nc(-c2ccc(F)cc2)cc(C(F)(F)F)n1, O=C1c2ccccc2C(=O)C1c1ccc2ccccc2n1, NC(=O)c1ccccc1N/C=C/C(=O)c1ccccc1, Cc1ccc2nc3sc(C(=O)N4CCOCC4)c(N)c3cc2c1, Clc1ccc(-c2nnc(SCc3ccon3)o2)c(Cl)c1, COc1ccc(/C=N\n2nnc3ccccc32)cc1, O=C(CCl)Nc1cc(-c2ccccc2)nn1-c1ccccc1, CC(C)OCCCNc1ncnc2c1cnn2-c1ccccc1, Cc1nnc(SCc2cnc(-c3ccc(C(C)C)cc3)s2)n1C, Cc1ccc2c(c1)c(=O)c1c3n2CCN(C(=O)CCl)C3CC1 (stereo not given), CN(C)c1ccc2c(c1)OC(N)=C(C#N)C2c1cccc(F)c1 (stereo not given)

outcome, inactive:
Cc1ccc2nc(-c3ccccn3)oc2c1, CCn1ncc(Br)c1C(=O)Nc1ccc(F)cc1F, COc1ccc(-c2noc(-c3cccc(Cl)c3)n2)cc1OC, C=CCNc1ncnc2c1cnn2-c1ccc(Cl)cc1, CC(CNS(=O)(=O)c1cc(Cl)ccc1Cl)CN(C)C (stereo not given), Cc1cc(C(=O)Nc2nc3c(s2)CCCC3)no1, CCCC/C(O)=C1\C(=O)CC(C)(C)CC1=Nc1ccccc1OC, COc1cccc(-n2nnnc2SCC(=O)NC2CCCC2)c1, O=C(N/N=C/c1ccc([N+](=O)[O-])s1)c1cccc(Br)c1, CCCC1=Nc2cc(C(=O)NCCCOC(C)C)ccc2Sc2ccccc21, NC(=O)c1ccccc1N/C=C/C(=O)c1ccc(Cl)cc1, c1ccc(C2=Nc3ccccc3OC2)cc1, COc1ccccc1/C=N/n1c(C)nnc1-n1nc(C)cc1C, CN1/C(=C\C(=O)COC(=O)CN2C(=O)C3CC=CCC3C2=O)C(C)(C)c2ccccc21 (stereo not given), COc1cccc(Cn2c(NCc3ccccn3)nc3c2c(=O)n(C)c(=O)n3C)c1, COc1ccccc1N1CCN(C(=O)CN(c2cc(C)cc(C)c2)S(C)(=O)=O)CC1, CCc1nnc(NC(=O)CN2C(=O)c3ccccc3S2(=O)=O)s1, CCCn1c(=O)c2c(c3ccccc31)OCC(=O)N2, COc1ccc(NS(=O)(=O)c2cc(C)ccc2C)cc1, CC(=O)Nc1ccc(-c2nnn(CC(=O)c3ccccc3)n2)cc1Cl, C=C(C)Cn1c(CCNC(=O)C(C)(C)C)nc2ccccc21, NS(=O)(=O)c1ccc(CNC(=O)C2CCCCC2)cc1, COc1cc(C2C(C#N)=C(C)NC3=C2C(=O)CC(C)(C)C3)cc(OC)c1O (stereo not given), c1ccc2c(c1)CCN(c1nc3cc4c(cc3s1)OCO4)C2, Brc1ccc(-c2ncc(-c3ccccc3)cn2)cc1, CNC(=O)Nc1ccccc1F, COc1ccc(OC)c(S(=O)(=O)n2nc(-c3ccccc3)cc2N)c1, Cc1cc2nnc(SCC(=O)N3C(C)CCCC3C)n2c(N)n1 (stereo not given), Cc1noc(C)c1CSc1nc2ccccc2c(=O)n1-c1ccc(Cl)cc1, Cc1nnc2n(C3CCCCC3)c(=O)c3c4c(sc3n12)CCC4, NC(=O)C1CCN(C(=O)c2cc3ccccn3n2)CC1, COC(=O)c1ccc(NC(=O)CSc2nncn2C)cc1, O=C(CC1(O)C(=O)Nc2ccccc21)c1ccc(-n2cccc2)cc1 (stereo not given), O=C(O)C1CCN(S(=O)(=O)c2ccc(Oc3ccccc3)cc2)CC1, O=C(NCCCN=C1NS(=O)(=O)c2ccccc21)c1ccco1, COC(=O)c1ccc(Nc2nc(C)cc(C)n2)cc1, CC1=CC(C)(C)N(S(=O)(=O)c2ccc(F)cc2)c2ccccc21, O=C(C1CCCN(Cc2ccccc2)C1)N1CCc2ccccc2C1 (stereo not given), C=CCn1c(SCC(=C)C)nc2c1c(=O)[nH]c(=O)n2C, Cc1ccc(C)c2[nH]c(=O)c(CCNC(=O)C(C)(C)C)cc12, CCC1(N(C(C)=O)c2ccc(OC)cc2)C(=O)c2ccccc2C1=O, Cc1ccc2ccc(C3C(=O)c4ccccc4C3=O)nc2c1, CC(C)c1ccc2oc(-c3ccc(NC(=O)c4ncn[nH]4)cc3)nc2c1, COCCCNC(=O)CCc1nc2cccnc2n1Cc1ccccc1, Cc1cc(C)nc(N2CCN(c3nc(C)nc4c3oc3ccccc34)CC2)n1, COc1ccc(/C=N/n2c(N)nc3ccccc32)cc1OC, COc1ccc(NC(=O)N2c3ccccc3CC2C)cc1OC (stereo not given), COc1ccc(-c2noc(CCC(=O)O)n2)cc1, c1ccc(C2C3=C(CCCC3)Nc3ncnn32)cc1 (stereo not given), CCOc1cccc(C(=O)Nc2nccs2)c1, Cn1c(=O)c2c(nc(SCC(=O)NCc3ccc4c(c3)OCO4)n2Cc2ccc(F)cc2)n(C)c1=O, O=C(CNC(=O)C1CCCCC1)NCCCO, CCOc1ccc(OCc2ccc(C(=O)N3CCOCC3)cc2)cc1, CCOc1ccc2nc(-c3ccccc3)[nH]c2c1, Oc1c(C(c2ccco2)N2CCOCC2)sc2ncnn12 (stereo not given), CCN(CC)c1ccc(NC(=O)CCCCCN2C(=O)c3ccccc3C2=O)cc1, CCc1ccc(OCc2ccc(C(=O)NCc3ccccn3)o2)cc1, O=C(CCN1C(=O)c2ccccc2C1=O)Nc1ccccn1, COc1cccc(CNC(=O)c2cc3ccccn3n2)c1, O=C(Nc1cccnc1)c1noc2c1CCCCC2, Cc1c(NC(=O)c2cc(C(C)C)on2)c(=O)n(-c2ccccc2)n1C, OC(CCCCN1CCCCC1)c1ccccc1 (stereo not given), CCOC(=O)C1=C(C)NC(=O)NC1c1ccccc1Cl (stereo not given), CCN1C(=O)/C(=C2\C=Cc3ccccc3N2CC)OC1=S, O=C(Nc1cccnc1)c1c(F)c(F)c(F)c(F)c1F, Cc1cc(NC(=O)CSc2nc3c(sc4ccccc43)c(=O)n2CCc2ccccc2)n[nH]1, COc1ccccc1-c1nnc2n1N=C(c1ccc(O)c(O)c1)CS2, Cc1cc(C)c(C)c(OCC(=O)NCC2CCCO2)c1 (stereo not given), COCCn1c(CNc2ccc(F)cc2)nnc1SCC(=O)Nc1ccc(OC)cc1OC, Oc1ccccc1-c1cc(-c2cccc(F)c2)n[nH]1, CN(C)C(=O)CCc1nc(-c2ccc(C(C)(C)C)cc2)no1, COc1cc(C(=O)NCCC2=CCCCC2)cc(OC)c1OC, Nc1nc(-c2ccccc2)cs1, COc1cccc(C2NC(=O)NC(C)=C2C(=O)OCCSC)c1OC (stereo not given), COc1ccc2c(CSc3nc4nc(C)cc(C)n4n3)cc(=O)oc2c1, O=C(Nc1cccc(Cl)c1N1CCCC1)c1ccc(Br)o1, CCOC(=O)N1CCN(c2nc(-c3ccc(OC)cc3)no2)CC1, Nc1ccc2c(c1)-c1ccccc1S(=O)(=O)N2, COC(=O)c1nn(-c2ccc3c(c2)OCO3)cc1O, O=C(Nc1ccc2c(c1)OCO2)C1CCCCN1S(=O)(=O)c1ccccc1 (stereo not given), COc1ccc(OC)c(C2c3c(oc4ccccc4c3=O)C(=O)N2CCCN(C)C)c1 (stereo not given), O=C(O)C1CCCCC1C(=O)NC1CCCCC1 (stereo not given), COc1ccc(CN2CC(C(=O)NCc3ccc4c(c3)OCO4)CC2=O)cc1 (stereo not given), Cc1noc(C)c1CSc1nnc2scc(-c3ccc(Cl)cc3)n12, NC(=O)c1ccccc1-c1nc(-c2ccccc2)no1, CCN1CCN(C(=O)c2cc3cc4ccc(OC)cc4nc3s2)CC1, Cc1cc2oc(=O)cc(CN3CCC(C)CC3)c2cc1Cl, CCc1c(C)nc2ncnn2c1N1CCCC(C(=O)Nc2ccc(NC(C)=O)cc2)C1 (stereo not given), CCSc1nnc(-c2ccc(Cl)cc2Cl)o1, CN(CC(=O)NCCN1CCCCCC1)S(=O)(=O)c1cccc2nsnc12, Cc1cc(C)n(-c2ccc(C(=O)OCc3nnc(-c4ccccc4)o3)cc2)n1, CC(=O)c1ccc(NS(=O)(=O)c2ccc(CC(C)C)cc2)cc1, CC(=O)Nc1ccc(N/C=C/C(=O)c2ccco2)cc1, Cc1cc(NC(=O)c2ccc(Cl)cc2)no1, Oc1ccc(Nc2nc(-c3ccc(O)cc3)cs2)cc1, COc1cccc(-c2nc(-c3ccccc3)no2)c1, COc1ccc2c(c1)C(C)=CC(C)(C)N2C(=O)CN1C(=O)CCC1=O
